Data: PubChem BioAssay AID1159580 (chemical genetic matrix, 2015)
About 2,000 (36%) of roughly 5,500 compounds were called active. Another 18% or so got no clear call; they are omitted. Rule as the data show it: active = normalized growth mostly below about 0.91 (no sharp cut-off); inconclusive = no clear call, values can overlap the other calls; inactive = mostly above about 0.92. The list shows a part of the results.

Assay: chemical genetic growth profiling, strain panel (AID 1159580);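 also: tested at 20 µM; growth read once vehicle control cultures reached saturation at 30 °C; 1 = growth at the plate median or of vehicle wells; lower values mean less growth of the strain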
Details: S. cerevisiae deletion strains, growth OD

Measured: normalized growth

C=CCN1CC[C@]23c4c5ccc(O)c4O[C@H]2/C(=N\NC(=O)c2ccccc2)CC[C@@]3(O)[C@H]1C5
inactive: locus YAL013W, strain DEP1, stronger effect = lower value 0.989 | locus YAL040C, strain CLN3, stronger effect = lower value 1.06 | locus YCL061C, strain MRC1 (second series), stronger effect = lower value 0.987 | locus YDR363W, strain ESC2, stronger effect = lower value 0.998 | locus YER002W, strain NOP16, stronger effect = lower value 1.03 | locus YGR078C, strain PAC10, stronger effect = lower value 0.985 | locus YNL153C, strain GIM3, stronger effect = lower value 0.983 | locus YNL175C, strain NOP13, stronger effect = lower value 0.993 | locus YNL197C, strain WHI3, stronger effect = lower value 0.996 | locus YNL224C, strain SQS1, stronger effect = lower value 1 | locus YOR083W, strain WHI5 (second series), stronger effect = lower value 0.991 | locus YPL241C, strain CIN2, stronger effect = lower value 0.996
